Shiga inhibitor = Shiga toxin inhibition. Vero cells, Shiga toxin protein synthesis inhibition reporter. inhibition, % at 38.7 µM. hit rate 9.2% among 290,000; in the data active = inhibition mostly above about 28%, no sharp cut-off; inactive = mostly below about 43%; note: 0% is about no effect
Sm TGR block = inhibitors of Schistosoma mansoni thioredoxin glutathione reductase. Potency, µM (highest dose often 114 µM), for the others: top-dose activity change, negative = inhibition, hits mostly inhibitors. AID 485364. hit rate 3% among 360,000. Q962Y6. purified TGR, DTNB reduction, TNB absorbance 405 nm; active = well fitted inhibition curve with a large enough effect; inconclusive = small, poorly fitted or top-dose-only effect; inactive = no such curve, though single readings can be large or run the other way; note: potency is the fitted concentration of half-maximal effect; % is set by controls: 0 for no effect and ±100 for the full control effect; nearly all actives have a fitted effect of over 60% in size
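Kinetic colorimetric format: TGR-catalysed, NADPH-driven DTNB reduction monitored via TNB absorbance. Enzyme dispensed at 20 nM; compound exposure 15 min at room temperature before reaction start.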
FMDV inh = blocks foot and mouth disease virus; FMDV antiviral cell-based qHTS; Potency, µM (top dose mostly 57.9 µM), inactives show at the highest dose activity change, negative = inhibition, most hits filed as inhibitors; hit rate 1.2% among 410,000; AID 1159524; calls by dose curve; tested in HEK293T cells; note: read-out not given here; potency is the fitted concentration of half-maximal effect; % is set by controls: 0 for no effect and ±100 for the full control effect; nearly all actives have a fitted effect of over 45% in size
CHX counter = counter-screen for Shiga toxin inhibitors: cycloheximide protein synthesis inhibition; hit rate 12% among 300,000; max response, %; cell reporter, cycloheximide protein synthesis inhibition counterscreen; in the data active = max response mostly above about 13%, no sharp cut-off; inactive = mostly below about 14%; note: read at 38.3 µM for the half of the compounds with a filed dose; 0% is about no effect
Active calls of the source: *; ? = inconclusive; . = no result shown. Sampled rows, rich in hits. Any-hit rate of the full collection: about 12%.

SMILES	Shiga inhibitor	Sm TGR block	FMDV inh	CHX counter
COCCOC(=O)c1[nH]c2c(c1C)C(=O)CC(c1ccc(F)cc1)C2 (stereo not given)	25	2%	-10%	-8
COc1cccc(C(=O)CC(=O)C(=O)Nc2ccc(C)cc2Cl)c1	38*	-20%	-18%	12*
Cc1cc(NC(=O)CCl)on1	11	16µM*	?	1
Cc1ccc(NC(=O)Nc2ccc(F)cc2)cc1Cl	78*	10%	27%	32*
O=C1c2ccccc2C(=O)N1Cc1nc2ccccc2c(=O)n1CCCN1CCOCC1	18	35µM*	6%	-2
Nc1nc2ccccc2n1C(=O)c1ccco1	90*	0%	0%	55*
COc1cccc2c1Oc1ncccc1N(C(=O)CCC(=O)NCc1ccc(N(C)C)cc1)C2	.	?	-10%	.
O=C(Nc1ccc(Cl)cc1)[C@@H]1[C@@H]2C(=O)N(c3cccc(F)c3)C(=O)[C@@H]2[C@H]2C=CC=NN21	5	22µM*	-24%	8
Cc1ccc(-c2cn3nc(N4CCCC(C(=O)NCc5ccc(F)cc5)C4)sc3n2)cc1 (stereo not given)	.	0%	-2%	.
CCCOc1ccc(-c2nc(N3CCN(CC)CC3)c3ccccc3n2)cc1	10	12%	9%	14
O=C(NC(=S)Nc1cccnc1Cl)c1ccc(Cl)cc1	114*	-25%	36%	50*
Cc1cc(N2CCOCC2)nc2ccc(NC(=S)N3CCCCC3C)cc12 (stereo not given)	19	7%	30%	31*
Cn1c(/C(C#N)=C/c2ccncc2)nc2ccccc21	18	.	16µM*	7
Cc1ccc(-n2nc3c(c2NC(=O)c2ccco2)CS(=O)C3)c(C)c1 (stereo not given)	.	40µM*	-15%	.
Cc1nc(C(=O)NC2CCOCC2)sc1C1(C)CC(c2cccc([N+](=O)[O-])c2)=NO1 (stereo not given)	-6	3%	?	0
COc1cc2ccccc2cc1C(=O)N1CCN(c2nc3c(C)cc(C)cc3s2)CC1	.	16%	-8%	.
CCOc1ccc(N2C(=O)NC(=O)/C(=C\c3ccc(N4CCOCC4)cc3C)C2=O)cc1	6	?	-9%	5
Cc1ccc(-n2c(=O)c3c4c(sc3n(CC(=O)C(C)(C)C)c2=O)CCCCC4)cc1C	.	-1%	-11%	.
CCc1ccc(CNC(=O)CCc2c(C)nn(-c3ccc(N4CCCCC4)nn3)c2C)cc1	.	8%	16%	.
CCOc1ccc(CC(=O)Nc2c(C(=O)c3ccccc3)oc3ccc(OC)cc23)cc1OCC	.	11%	-22%	.
N/C(CS(=O)(=O)c1ccccc1)=N\OC(=O)c1ccc(F)cc1	109*	4%	11%	28*
Cc1nc2c(=O)n(-c3ccc(F)c(Cl)c3)nc(C)c2s1	-6	10%	-9%	-2
Cc1ccc(-c2cc(C(=O)N/N=C/c3ccoc3)c3ccccc3n2)cc1	-4	-17%	23%	19
COc1cc(/C=N/Nc2nc(Nc3ccccc3)nc(-n3nc(C)cc3C)n2)cc(OC)c1OC	45*	-8%	-12%	18*
O=C(Cc1ccc(Cl)cc1)Nc1ccc(Br)cc1	74*	-4%	18%	30*
SMILES	Shiga inhibitor	Sm TGR block	FMDV inh	CHX counter
CCC1=NN(C(=O)c2ccc(Br)cc2)C(O)(c2ccc(C)cc2)C1 (stereo not given)	32*	15%	8%	33*
CCCOc1ccc(-c2nc(-c3ccc([N+](=O)[O-])cc3)cs2)cc1	2	18%	4%	-1
NC(=O)c1c(NC(=O)CSc2nnc(Cc3ccccc3)n2Cc2ccco2)sc2c1CCC2	11	25µM*	55%	2
O=C(Nc1ccccc1)c1cnc2n(c1=O)CCS2	47	-7%	40%	15
CCOC(=O)c1c(CCl)nc2ccccc2c1-c1ccccc1	-5	25µM*	?	-1
CC1CC=CC2C1C(=O)N(Cc1ccccc1)C2c1ccc(Br)cc1F (stereo not given)	35	.	.	18
Cc1cccn2c(=O)c3cc(C(=O)Nc4ccc(Cl)c(Cl)c4)sc3nc12	.	10%	-23%	.
